# Where two headings read alike, the source gives them in different places.
# Columns and labels:
# STK10 = conditions: read-out: apparent Kd, n = 1
# TBK1 = conditions: read-out: apparent Kd, n = 1
substance,measurement,setting,value
Lestaurtinib,potency estimated from few doses,"STK10; compound concentrations:100 nM and 1000 nM (sheet 'Lestaurtinib' of Supplementary Table 1),run:Lestaurtinib_02437_R3,Plate:MR007",18.2 nM
same,potency estimated from few doses,"STK10; compound concentrations:100 nM and 1000 nM (sheet 'Lestaurtinib' of Supplementary Table 1),run:Lestaurtinib_02438_R2,Plate:MR008",137 nM
same,potency estimated from few doses,"STK10; compound concentrations:100 nM and 1000 nM (sheet 'Lestaurtinib' of Supplementary Table 1),run:Lestaurtinib_02443_R1,Plate:MR009",141 nM
same,potency estimated from few doses,"STK10; compound concentrations:100 nM and 1000 nM (sheet 'Lestaurtinib' of Supplementary Table 1),run:Lestaurtinib_02443_R3,Plate:MR009",154 nM
same,potency estimated from few doses,"STK10; compound concentrations:100 nM and 1000 nM (sheet 'Lestaurtinib' of Supplementary Table 1),run:Lestaurtinib_02473_R2,Plate:MR010",140 nM
same,potency estimated from few doses,"STK10; compound concentrations:100 nM and 1000 nM (sheet 'Lestaurtinib' of Supplementary Table 1),run:Lestaurtinib_02482_R1,Plate:MR011",131 nM
same,potency estimated from few doses,"STK10; compound concentrations:100 nM and 1000 nM (sheet 'Lestaurtinib' of Supplementary Table 1),run:Lestaurtinib_02482_R2,Plate:MR011",157 nM
same,potency estimated from few doses,"STK10; compound concentrations:100 nM and 1000 nM (sheet 'Lestaurtinib' of Supplementary Table 1),run:Lestaurtinib_02482_R3,Plate:MR011",136 nM
same,potency estimated from few doses,"STK10; compound concentrations:100 nM and 1000 nM (sheet 'Lestaurtinib' of Supplementary Table 1),run:Lestaurtinib_02487_R3,Plate:MR012",163 nM
same,potency estimated from few doses,"STK10; compound concentrations:100 nM and 1000 nM (sheet 'Lestaurtinib' of Supplementary Table 1),run:Lestaurtinib_02566_R2,Plate:MR014",144 nM
same,potency estimated from few doses,"STK10; compound concentrations:100 nM and 1000 nM (sheet 'Lestaurtinib' of Supplementary Table 1),run:Lestaurtinib_02566_R3,Plate:MR014",135 nM
same,potency estimated from few doses,"STK10; compound concentrations:100 nM and 1000 nM (sheet 'Lestaurtinib' of Supplementary Table 1),run:Lestaurtinib_02572_R3,Plate:MR015",157 nM
same,potency estimated from few doses,"STK10; compound concentrations:100 nM and 1000 nM (sheet 'Lestaurtinib' of Supplementary Table 1),run:Lestaurtinib_02577_R3,Plate:MR016",181 nM
same,potency estimated from few doses,"STK10; compound concentrations:100 nM and 1000 nM (sheet 'Lestaurtinib' of Supplementary Table 1),run:Lestaurtinib_02584_R3,Plate:MR017",179 nM
same,potency estimated from few doses,"STK10; compound concentrations:100 nM and 1000 nM (sheet 'Lestaurtinib' of Supplementary Table 1),run:Lestaurtinib_02601_R1,Plate:MR018",137 nM
same,potency estimated from few doses,"STK10; compound concentrations:100 nM and 1000 nM (sheet 'Lestaurtinib' of Supplementary Table 1),run:Lestaurtinib_02601_R2,Plate:MR018",167 nM
same,potency estimated from few doses,"STK10; compound concentrations:100 nM and 1000 nM (sheet 'Lestaurtinib' of Supplementary Table 1),run:Lestaurtinib_02606_R1,Plate:MR019",135 nM
same,potency estimated from few doses,"STK10; compound concentrations:100 nM and 1000 nM (sheet 'Lestaurtinib' of Supplementary Table 1),run:Lestaurtinib_02606_R3,Plate:MR019",144 nM
same,potency estimated from few doses,"STK10; compound concentrations:100 nM and 1000 nM (sheet 'Lestaurtinib' of Supplementary Table 1),run:Lestaurtinib_02624_R2,Plate:MR020",137 nM
same,potency estimated from few doses,"STK10; compound concentrations:100 nM and 1000 nM (sheet 'Lestaurtinib' of Supplementary Table 1),run:Lestaurtinib_02624_R3,Plate:MR020",115 nM
same,potency estimated from few doses,"STK10; compound concentrations:100 nM and 1000 nM (sheet 'Lestaurtinib' of Supplementary Table 1),run:Lestaurtinib_02724_R2,Plate:MR021",121 nM
same,potency estimated from few doses,"STK10; compound concentrations:100 nM and 1000 nM (sheet 'Lestaurtinib' of Supplementary Table 1),run:Lestaurtinib_02741_R2,Plate:MR023",134 nM
same,potency estimated from few doses,"STK10; compound concentrations:100 nM and 1000 nM (sheet 'Lestaurtinib' of Supplementary Table 1),run:Lestaurtinib_02741_R3,Plate:MR023",140 nM
same,potency estimated from few doses,"STK10; compound concentrations:100 nM and 1000 nM (sheet 'Lestaurtinib' of Supplementary Table 1),run:Lestaurtinib_02748_R1,Plate:MR024",157 nM
same,potency estimated from few doses,"STK10; compound concentrations:100 nM and 1000 nM (sheet 'Lestaurtinib' of Supplementary Table 1),run:Lestaurtinib_02748_R2,Plate:MR024",153 nM
same,potency estimated from few doses,"STK10; compound concentrations:100 nM and 1000 nM (sheet 'Lestaurtinib' of Supplementary Table 1),run:Lestaurtinib_02748_R3,Plate:MR024",115 nM
same,potency estimated from few doses,"STK10; compound concentrations:100 nM and 1000 nM (sheet 'Lestaurtinib' of Supplementary Table 1),run:Lestaurtinib_02752_R1,Plate:MR025",124 nM
same,potency estimated from few doses,"STK10; compound concentrations:100 nM and 1000 nM (sheet 'Lestaurtinib' of Supplementary Table 1),run:Lestaurtinib_02752_R2,Plate:MR025",141 nM
same,potency estimated from few doses,"STK10; compound concentrations:100 nM and 1000 nM (sheet 'Lestaurtinib' of Supplementary Table 1),run:Lestaurtinib_02765_R1,Plate:MR026",97 nM
same,potency estimated from few doses,"STK10; compound concentrations:100 nM and 1000 nM (sheet 'Lestaurtinib' of Supplementary Table 1),run:Lestaurtinib_02765_R2,Plate:MR026",132 nM
same,potency estimated from few doses,"STK10; compound concentrations:100 nM and 1000 nM (sheet 'Lestaurtinib' of Supplementary Table 1),run:Lestaurtinib_02766_R2,Plate:MR027",93.1 nM
same,potency estimated from few doses,"STK10; compound concentrations:100 nM and 1000 nM (sheet 'Lestaurtinib' of Supplementary Table 1),run:Lestaurtinib_02766_R3,Plate:MR027",137 nM
same,potency estimated from few doses,"STK10; compound concentrations:100 nM and 1000 nM (sheet 'Lestaurtinib' of Supplementary Table 1),run:Lestaurtinib_02768_R1,Plate:MR028",115 nM
same,potency estimated from few doses,"STK10; compound concentrations:100 nM and 1000 nM (sheet 'Lestaurtinib' of Supplementary Table 1),run:Lestaurtinib_02768_R3,Plate:MR028",133 nM
same,potency estimated from few doses,"STK10; compound concentrations:100 nM and 1000 nM (sheet 'Lestaurtinib' of Supplementary Table 1),run:Lestaurtinib_02795_R1,Plate:MR022",134 nM
same,potency estimated from few doses,"STK10; compound concentrations:100 nM and 1000 nM (sheet 'Lestaurtinib' of Supplementary Table 1),run:Lestaurtinib_02795_R2,Plate:MR022",130 nM
same,potency estimated from few doses,"STK10; compound concentrations:100 nM and 1000 nM (sheet 'Lestaurtinib' of Supplementary Table 1),run:Lestaurtinib_02802_R1,Plate:MR029",113 nM
same,potency estimated from few doses,"STK10; compound concentrations:100 nM and 1000 nM (sheet 'Lestaurtinib' of Supplementary Table 1),run:Lestaurtinib_02896_R2,Plate:MR030",142 nM
same,potency estimated from few doses,"STK10; compound concentrations:100 nM and 1000 nM (sheet 'Lestaurtinib' of Supplementary Table 1),run:Lestaurtinib_03252_R2,Plate:MR032",74.5 nM
same,potency estimated from few doses,"STK10; compound concentrations:100 nM and 1000 nM (sheet 'Lestaurtinib' of Supplementary Table 1),run:Lestaurtinib_03260_R1,Plate:MR033",228 nM
same,potency estimated from few doses,"STK10; compound concentrations:100 nM and 1000 nM (sheet 'Lestaurtinib' of Supplementary Table 1),run:Lestaurtinib_03260_R2,Plate:MR033",211 nM
same,potency estimated from few doses,"TBK1; compound concentrations:100 nM and 1000 nM (sheet 'Lestaurtinib' of Supplementary Table 1),run:Lestaurtinib_02339_R2,Plate:MR001",822 nM
same,potency estimated from few doses,"TBK1; compound concentrations:100 nM and 1000 nM (sheet 'Lestaurtinib' of Supplementary Table 1),run:Lestaurtinib_02364_R3,Plate:MR002",1610 nM
same,potency estimated from few doses,"TBK1; compound concentrations:100 nM and 1000 nM (sheet 'Lestaurtinib' of Supplementary Table 1),run:Lestaurtinib_02381_R1,Plate:MR004",1350 nM
same,potency estimated from few doses,"TBK1; compound concentrations:100 nM and 1000 nM (sheet 'Lestaurtinib' of Supplementary Table 1),run:Lestaurtinib_02381_R2,Plate:MR004",1600 nM
